Hits are enriched below; roughly 5.3% of the tested compounds scored in any of these assays.
Tau fluor cs = Counterscreen qHTS for Inhibitors of Tau Fibril Formation, Fluorescence Polarization. Potency, µM (top dose mostly 57.7 µM), for inactives: top-dose activity change, negative = decrease. 280,000 tested, 0.93% active. tau K18 P301L Alexa594 fluorescence, heparin fibrillization; further: potency means the concentration at half of the fitted maximal effect; nearly all actives have a fitted effect of over 55% in size
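Human K18 P301L tau (15 uM unlabeled plus 0.24 uM Alexa 594-labeled, final) in 100 mM sodium acetate pH 7 was mixed with compound and 20 uM heparin and incubated 6 hr at 37 C.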
Tau FP inhib = qHTS for Inhibitors of Tau Fibril Formation, Fluorescence Polarization. K18 P301L tau heparin fibrillization, Alexa594 FP, 6 h. Potency, µM (doses to about 57.7 µM), inactives show at the highest dose activity, negative = inhibition, actives largely listed as inhibitors. 280,000 tested, 0.39% active. AID 1468, 2008; further: potency means the concentration at half of the fitted maximal effect; nearly all actives have a fitted effect of over 55% in size
Target sequence (P10636 561-689 P618L limits assumed): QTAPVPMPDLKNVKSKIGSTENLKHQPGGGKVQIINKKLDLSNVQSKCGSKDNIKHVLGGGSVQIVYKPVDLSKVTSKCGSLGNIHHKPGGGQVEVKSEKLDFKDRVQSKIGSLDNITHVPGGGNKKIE
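Human K18 P301L fragment (15 uM unlabeled plus 0.24 uM Alexa 594-labeled) in 100 mM sodium acetate pH 7 with compound, aggregation induced by 20 uM heparin for 6 hr at 37 C. ThT (30 uM) added for 1 hr, then Alexa 594 FP read.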
Sfp PPTase inh = qHTS Assay for Inhibitors of Bacillus subtilis Sfp phosphopantetheinyl transferase (PPTase); Biochemical Sfp PPTase activity, qHTS; Potency, µM, inactives show largest response in the series, negative = inhibition, hits mostly inhibitors; 310,000 tested, 3.5% active; AID 1490, 2009;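 further: the enzyme is Sfp with the accession as filed and its product quenches rhodamine fluorescence; potency means the concentration at half of the fitted maximal effect; 0% = enzyme reaction without inhibitor and -100% = no enzyme wells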
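Reaction rates are the 30-min fluorescence difference (ex 525, em 598 nm) in wells containing 15 nM Sfp, 5 uM rhodamine-CoA and 12.5 uM BHQ-2-YbbR at pH 7.6 with 10 mM MgCl2.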
KDM4E inh = qHTS Assay for Inhibitors of Human Jumonji Domain Containing 2E (JMJD2E); JMJD2E catalytic domain, FDH-coupled NADH fluorescence (FDH is formaldehyde dehydrogenase); Lysine-specific demethylase 4E (Homo sapiens), B2RXH2; 230,000 tested, 1.6% active; Potency, µM (series often up to 57.1 µM), for inactives: at the highest dose activity change, negative = inhibition, hits mostly inhibitors; active means well fitted inhibition curve with a large enough effect, not every such curve was filed as active; inconclusive means small, poorly fitted or top-dose-only effect, or another doubt; inactive means no such curve, though single readings can be large or run the other way;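 further: potency means the concentration at half of the fitted maximal effect; 0% = wells with enzyme and -100% = buffer wells without enzyme; nearly all actives have a fitted effect of over 50% in size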
Target sequence (B2RXH2 1-337 limits assumed): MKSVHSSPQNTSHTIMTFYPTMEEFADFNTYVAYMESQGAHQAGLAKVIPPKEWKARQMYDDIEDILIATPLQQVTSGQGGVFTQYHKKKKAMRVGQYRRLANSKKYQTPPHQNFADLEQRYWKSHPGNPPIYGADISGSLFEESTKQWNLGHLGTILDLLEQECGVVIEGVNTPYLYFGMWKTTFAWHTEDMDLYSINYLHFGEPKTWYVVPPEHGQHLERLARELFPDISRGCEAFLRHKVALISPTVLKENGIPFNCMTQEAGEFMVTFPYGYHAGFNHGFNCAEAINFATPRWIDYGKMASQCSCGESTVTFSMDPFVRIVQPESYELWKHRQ
Tau fibril ThT = qHTS for Inhibitors of Tau Fibril Formation, Thioflavin T Binding | 270,000 tested, 2.1% active | Potency, µM (highest dose often 57.4 µM), for inactives: top-dose activity, negative = inhibition, hits mostly inhibitors | Microtubule-associated protein tau (Homo sapiens), P10636 | AID 1460, 2008 | recombinant tau K18 P301L, heparin-induced fibrillization, ThT fluorescence; further: potency means the concentration at half of the fitted maximal effect; nearly all actives have a fitted effect of over 55% in size
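Fibril formation assay: tau K18 P301L at 15 uM with trace Alexa 594 label, heparin inducer 20 uM, pH 7 sodium acetate buffer, 37 C for 6 hr; endpoint ThT signal.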
Coupling enz = qHTS Assay for Inhibitors of Fructose-1,6-bisphosphate Aldolase from Giardia Lamblia: Coupling assay counterscreen; coupling enzyme system counterscreen, AmpLite Red fluorescence; activity change, negative = inhibition, % at 58.2 µM, hits read low; 290,000 tested, 0.67% active; AID 2472, 2010; in the data active means activity change below about -30%
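First, compound is pin-transferred into glyceraldehyde-3-phosphate coupling-enzyme reagent at 57.5 uM final and held 10 min at RT. Next, substrate, coupling system and AmpLite Red are added. After 20 min RT, fluorescence (525/598 nm) is read.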
An asterisk follows results filed as active; u = inconclusive; x = no result given; ! = a repeat was not active; [ ] = dose if it differs, or a comment. Unless noted, the call rests on the fitted dose curve; in most records, active means well fitted curve in the direction sought with a large enough effect; inconclusive means small, poorly fitted or top-dose-only effect, or another doubt; inactive means no such curve, though single readings can be large; an effect the other way counts as inactive or inconclusive. Unless noted, on the % scale 0 is the no-effect control and ±100 the full control effect.

SMILES | Tau fluor cs | Tau FP inhib | Sfp PPTase inh | KDM4E inh | Tau fibril ThT | Coupling enz
O=c1[nH]c(-c2ccc(O)cc2)nc2scc(-c3cccs3)c12 | u | -7% | -1% | u | u | 0
COc1ccc(C(=O)CSc2ccc(-c3ccco3)nn2)cc1 | -19% | 5% | 16µM* | u | u | 0
CCCCn1c(=O)c2ccccc2n2c(=S)[nH]nc12 | x | x | u | x | x | 2
COc1ccc2c(Cl)c(C(=O)N/N=C3\CCCC(=O)C3)sc2c1 | -24% | 0% | 1% | 18µM* | u | 0
CC(C)(C)c1nnc(NC(=O)c2cc(-c3ccccc3)nc3ccccc23)s1 | -17% | u | 20µM* | u | -12% | -4
CCn1c2ccccc2c2cc(CNCc3ccc(OC)cc3OC)ccc21 | -21% | -4% | 22µM* | 3% | u | -2
CO/N=C/c1ccc(N2CCCC2)c([N+](=O)[O-])c1 | -9% | 6% | 6% | -1% | u | -3
CCCn1c(=O)c2ccccc2n2c(SCCNCCO)nnc12 | x | x | 35µM* | x | x | 1
CN1C(=O)C(Cl)(Cl)C(=O)c2ccccc21 | -20% | 7.1µM* | 2.5µM* | u | 4µM* | -75*
Cc1csc(NC(=O)C2CCCCC2C(=O)O)n1 (stereo unspecified) | 4% | -2% | 13% | 4% | -1% | 4
COc1ccccc1NC(=O)c1sc2nc3n(c(=O)c2c1C)N=C(c1cccc(Br)c1)CS3 | 4% | -1% | x | x | 8% | x
COC1C(OC(=O)/C=C/C=C/C=C/C=C/C(=O)O)CCC2(CO2)C1C1(C)OC1CC=C(C)C (stereo unspecified) | x | x | -16% | x | x | x
O=C(C1=C[C@@H]2[C@H]3C(=O)N(c4ccccc4)C(=O)[C@H]3[C@@H](C(=O)c3ccc(Cl)cc3)N2C=C1)c1ccccc1 | u | u | -9% | -7% | 14µM* | -16
O=C(Nc1ccc(N2CCCCC2)c(Cl)c1)c1ccc2c(c1)OCCO2 | 14µM*[quencher] | 12% | 17% | -17% | u | -12
O=C(/C=C/c1ccccc1)NC(=S)NNC(=O)c1ccco1 | -13% | 1% | -6% | u | u | 2
COc1ccc2c(C)cc(SCC(=O)Nc3cc(C(N)=O)cc(C(N)=O)c3)nc2c1 | u | u | 45µM* | u | 20% | 3
Cn1c(=O)c2c(c3ccccc31)OC(=O)CC2c1cccc(F)c1 (stereo unspecified) | -13% | -4% | x | x | -7% | x
O=C(CCN1CCCCCC1)c1ccccc1 | -2% | 1% | 6% | 0% | -9% | 0
OC1(c2ccc3ccccc3c2)CCN(Cc2ccccc2)C1 (stereo unspecified) | -7% | -2% | 89µM* | u | 7% | -4
Cc1cc(SCC(=O)c2ccc(O)c(O)c2)nc2ccccc12 | 28µM*[quencher] | -6% | -9% | u | u | -5
O=C(NNc1ccccc1[N+](=O)[O-])Nc1ccc(Cl)c(Cl)c1 | 16µM*[quencher] | u | -20% | -29% | 16µM* | 1
COC(=O)c1ccc(C2NC(=O)c3c(sc(C)c3C)N2)cc1 (stereo unspecified) | -13% | -13% | 16µM* | u | u | 2
Cc1ccc(NS(=O)(=O)c2ccc3[nH]c4c(c3c2)CCCC4)c(C)c1 | u | 14% | x | x | 4% | x
C=CC1=C2C=C(C3CC3)N(c3ccc(OC)cc3)C=C2C(=O)C(C)(OC(=O)c2ccco2)C1=O (stereo unspecified) | -24%[11.6 µM] | 2%[11.6 µM] | 5% | 15%[11.4 µM] | u | -7
COc1ccc(/C=C/C(=O)OCCC(C)C)cc1 | -14% | -2% | 6% | x | -14% | 2
SMILES | Tau fluor cs | Tau FP inhib | Sfp PPTase inh | KDM4E inh | Tau fibril ThT | Coupling enz
O=C(c1ccc(N2CCCCC2)c([N+](=O)[O-])c1)N1CCN(c2ccccn2)CC1 | -7% | 8% | -12% | 4% | u | -2
CCc1ccc(-c2cc(C)no2)cc1S(=O)(=O)NCc1ccc(OC)cc1 | -19% | -3% | x | x | -1% | x
O=C(Nc1nc(-c2ccccn2)cs1)C12CC3CC(CC(O)(C3)C1)C2 | -12% | 1% | 40µM* | u | -14% | -4
COc1ccc(C2CC(=O)N3CN(C4CCCCC4)CSC3=C2C#N)cc1 (stereo unspecified) | -19% | u | x | x | 18µM* | x
Cc1nc(CSc2nsc(/C=C/N(C)C)c2C#N)cs1 | u | -12% | u | -9% | 25µM* | -12
N#Cc1c(/N=C/c2cccs2)sc2c1CCCCC2 | -26% | -6% | -14% | -3% | 3.2µM* | -3
COc1ccc(-c2cc(C(F)F)nc(-n3nc(C)cc3C)n2)cc1 | -3% | 3% | 50µM* | u | u | 0
COc1cccc([C@@H]2Oc3ccc(OC)cc3C(=O)[C@H]2OC(=O)NS(=O)(=O)c2ccc(C)cc2)c1 | -1% | 7% | u | -22% | -8% | -4
CCOC(=O)c1c(NC(=O)CC)sc(C(=O)NC2CCCC2)c1C | x | x | -1% | x | x | 2
CCCNC(=O)[C@H]1O[C@@H]1C(=O)N[C@H](C(=O)N1CCC[C@H]1C(=O)OC)[C@@H](C)CC | -2% | -5% | 21% | x | -2% | x
CCN1/C(=C\c2ccc3cc(C)ccc3[n+]2CC)Sc2cc(C)c(C)cc21 | u | u | 18µM* | u | 7.9µM* | 2
CC(/C=C/c1ccccc1)=N\Nc1nc2c(c(=O)[nH]c(=O)n2C)n1CCO | -22% | -7% | 40µM* | -5% | x | -1
CCN1CCN(C2=C(NS(=O)(=O)c3ccccc3)C(=O)c3ccccc3C2=O)CC1 | x | x | 7% | x | x | x
Cc1ccccc1OCC(=O)N/N=C/c1cccc(Oc2ccc([N+](=O)[O-])cc2[N+](=O)[O-])c1 | 6.3µM*[quencher] | -6% | 1% | 2% | u | -49*
Cc1ccccc1NC(=S)NCc1ccc2[nH]c3c(c2c1)CCCC3 | -1% | -1% | 5% | -8% | 0% | 0
CCCCCC(O)CCCC(=O)O (stereo unspecified) | -5% | -9% | 27% | -2% | -5% | x
CCC(=C(c1ccc(OC)cc1)c1ccc(OC)cc1)c1cn(CC(O)CN(CCO)CCO)c2ccccc12 (stereo unspecified) | 13µM*[quencher] | 1% | u | u | u | 0

Screening results: PubChem BioAssay, National Center for Advancing Translational Sciences (NCATS)
